# Where “and” joins values, the source holds several entries; their conditions need not be identical. Equal values may be shown once. Values without a mark were called inactive.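 The calls were made as follows: active = AUC reduced over 20% with Padj below 0.05 in at least 2 of 3 replicates; inactive = otherwise.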
# System: Lactobacillus paracasei
# Assay: growth AUC relative to DMSO control (median of replicates) (fraction); higher = more growth (less inhibition), active = hit call of the paper
# Settings: 20 µM; 24 h
# Summary of the method: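 Gut bacterial monocultures in mGAM were treated with 20 µM compound (1% DMSO) and grown anaerobically at 37 °C in round-bottom 96-well plates from OD600 0.05. OD600 was read hourly for 24 h, with the minimum OD set to 0. Area under the growth curve was normalised to the plate median of solvent-only wells, or to row and column medians on the industrial chemical plate. Each value is the median of three biological replicates, each grown on a separate day.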
row,SMILES,growth AUC
1,COP(N)(=O)SC (centres undefined),1.07
2,COc1cc(OC)n2nc(S(=O)(=O)Nc3c(Cl)ccc(C)c3Cl)nc2n1,0.978
3,CC(C)N(C(=O)SCC(Cl)=C(Cl)Cl)C(C)C,1
4,O=S(=O)(c1ccc(O)cc1)c1ccc(O)cc1,0.953
5,CN(C)NC(=O)CCC(=O)O,1.02
6,CCN(CC)c1nc(C)cc(OP(=S)(OC)OC)n1,0.982
7,Clc1cccc(Cl)c1Cl,1.03
8,CCN(CC)C(=S)[S-].O.O.O.[Na+],0.978
9,C#CCC1=C(C)C(OC(=O)C2C(C=C(C)C)C2(C)C)CC1=O (centres undefined),1
10,CCOc1ccccc1OS(=O)(=O)NC(=O)Nc1nc(OC)cc(OC)n1,0.736
11,CNC(=O)Oc1cc(C)cc(C(C)C)c1,0.974
12,CCCCN(CC)c1c([N+](=O)[O-])cc(C(F)(F)F)cc1[N+](=O)[O-],1.03
13,O=C(O)CCl,1.03
14,CC[C@H](C)[C@H]1O[C@]2(C=C[C@@H]1C)C[C@@H]1C[C@@H](C/C=C(\C)[C@@H](O[C@H]3C[C@H](OC)[C@@H](O[C@H]4C[C@H](OC)[C@@H](NC)[C@H](C)O4)[C@H](C)O3)[C@@H](C)/C=C/C=C3\CO[C@@H]4[C@H](O)C(C)=C[C@@H](C(=O)O1)[C@]34O)O2.O=C(O)c1ccccc1,0.597
15,CON(C)C(=O)Nc1ccc(Cl)c(Cl)c1,0.996
16,CCCCOC(=O)[C@@H](C)Oc1ccc(Oc2ccc(C#N)cc2F)cc1,0.939
17,Clc1cc(Cl)c(Cl)c(Cl)c1,0.949
18,CN(C)C(=O)Nc1cccc(C(F)(F)F)c1,0.985
19,CN(C)C(=O)Nc1cccc(OC(=O)NC(C)(C)C)c1,0.934
20,CCOP(=O)(NC(C)C)Oc1ccc(SC)c(C)c1 (centres undefined),0.965

row,SMILES,growth AUC
1,ClCC(Br)CBr (centres undefined),0.995
2,O=[N+]([O-])c1c(Cl)c(Cl)cc(Cl)c1Cl,0.927
3,CCS(=O)c1c(C#N)nn(-c2c(Cl)cc(C(F)(F)F)cc2Cl)c1N (centres undefined),1.02
4,CNC(=O)Oc1cccc2c1OC(C)(C)C2O (centres undefined),1.11
5,CCOP(=O)(SC(C)CC)N1CCSC1=O (centres undefined),1.01
6,CCOP(=O)(OCC)ON1C(=O)c2cccc3cccc(c23)C1=O,0.971
7,O=C(O)C(F)(F)C(F)(F)C(F)(F)C(F)(F)C(F)(F)C(F)(F)F,1.01
8,O=S1OC[C@@H]2[C@H](CO1)[C@]1(Cl)C(Cl)=C(Cl)[C@@]2(Cl)C1(Cl)Cl (some centres undefined),1.05 and 1.01
9,O=C(O)c1ccccc1C(=O)Nc1cccc2ccccc12,1.02
10,CCCCN(CCCC)SN(C)C(=O)Oc1cccc2c1OC(C)(C)C2,0.981
11,C[n+]1ccc(-c2cc[n+](C)cc2)cc1.O.[Cl-].[Cl-],1.01
12,CCC(C)(CC)c1cc(NC(=O)c2c(OC)cccc2OC)on1,1.02
13,CNC(=O)Oc1cc(C)c(SC)c(C)c1,0.931
14,COC(=O)C(C)(Cl)Cl,1.03
15,Cc1cc(Cl)ccc1N=CN(C)C,0.997
16,Nc1cc(Cl)cc(Cl)c1,1
17,CCCCCCCCCc1ccc(O)cc1,1.01
18,COc1c(Cl)ccc(Cl)c1Cl,0.937
19,CC(C)(C)c1cc([N+](=O)[O-])cc([N+](=O)[O-])c1O,0.859

# From the supplement of paper PMC12669032
